Source: PubChem BioAssay
The list is not random: actives were taken first. Their share in the collection is about 8.3%.
Marburg entry inh: qHTS for inhibitors of binding or entry into cells for Marburg Virus. 300,000 tested, 1.8% active. Potency, µM (doses to about 37.8 µM), inactives show top-dose activity change, negative = inhibition, actives largely listed as inhibitors. AID 540276, 2011. Marburg virus pseudotyped entry inhibition, cell reporter; calls by dose curve; tested in HEK293 cells; further: potency means the concentration at half of the fitted maximal effect
Giardia FBPA inh-1: qHTS Assay for Inhibitors of Fructose-1,6-bisphosphate Aldolase from Giardia Lamblia. 290,000 tested, 0.71% active. A8B2U2. Potency, µM (series often up to 59.6 µM), inactives show at the highest dose activity, negative = inhibition, usual class: inhibitors. purified Giardia FBPA; further: potency means the concentration at half of the fitted maximal effect; nearly all actives have a fitted effect of over 55% in size
Target sequence (A8B2U2 whole entry, looked up): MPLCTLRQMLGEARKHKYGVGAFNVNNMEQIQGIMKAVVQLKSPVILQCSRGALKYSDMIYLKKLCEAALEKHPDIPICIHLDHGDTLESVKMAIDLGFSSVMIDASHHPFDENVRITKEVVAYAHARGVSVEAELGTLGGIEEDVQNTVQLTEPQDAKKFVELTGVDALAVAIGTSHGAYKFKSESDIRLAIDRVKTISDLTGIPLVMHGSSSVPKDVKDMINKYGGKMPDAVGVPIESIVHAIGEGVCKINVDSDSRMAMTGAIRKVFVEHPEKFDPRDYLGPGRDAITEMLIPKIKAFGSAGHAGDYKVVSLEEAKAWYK
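40 nM FBPA preincubated 10 min at RT with compound (up to 57.5 uM final), then substrate plus GAPDH/TPI/NAD/arsenate coupling and diaphorase/resazurin added. Fluorescence read after 20 min at RT, 525/598 nm.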
HCV inh: qHTS Assay for Inhibitors of Hepatitis C Virus (HCV) | Huh7.5.1 HCVcc-Cre infection, luciferase reporter, 44 h | Potency, µM (highest dose often 41.8 µM), without a hit: at the top dose activity change, negative = inhibition, most hits filed as inhibitors | 340,000 tested, 3.4% active; further: potency means the concentration at half of the fitted maximal effect
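A cell-based infection assay in which seeded cells (1,000 per well) receive test compound after 4 h, are inoculated with HCVcc-Cre at approximately 0.5 moi, and are incubated 44 h before luminescence detection.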
FMDV antiviral: High Throughput Screening for Foot and Mouth Disease Virus Antivirals; FMDV antiviral cell-based qHTS; Potency, µM (series often up to 57.9 µM), for inactives: at the highest dose activity change, negative = inhibition, hits mostly inhibitors; 410,000 tested, 1.2% active; calls by dose curve; tested in HEK293T cells; further: read-out not given here; potency means the concentration at half of the fitted maximal effect; nearly all actives have a fitted effect of over 45% in size
HCMV antiviral: qHTS Assay for inhibitors of the human cytomegalovirus (HCMV) | activity change, negative = inhibition, % at 57.5 µM | HFF cells, HCMV-luciferase reporter, 72 h; hits give low values | AID 1259415, 2018 | 410,000 tested, 4.5% active; in the data active means activity change below about -60%; inconclusive means no clear call, values can overlap the other calls; inactive means above about -39%
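Luciferase read-out from HCMV-luciferase-infected HFFs (MOI 1 PFU/cell) 72 h post infection at 37C; compounds added after 16 h cell attachment; activity normalized between buffer-only basal and Salinomycin (10uM) inhibitor controls.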
LASV entry inh: qHTS for Inhibitors of binding or entry into cells for Lassa Virus; Lassa virus pseudotype entry inhibition, cell reporter; 300,000 tested, 1.2% active; Potency, µM (series often up to 37.9 µM), inactives show at the top dose activity change, negative = inhibition, usual class: inhibitors; calls by dose curve; tested in HEK293 cells; further: potency means the concentration at half of the fitted maximal effect; nearly all actives have a fitted effect of over 50% in size
Giardia growth: qHTS Assay for Inhibitors of Fructose-1,6-bisphosphate Aldolase from Giardia Lamblia: Giardia lamblia growth inhibition. AID 2785, 2010. 1,500 tested, 5% active. Giardia lamblia trophozoite growth inhibition. shares compounds with Giardia FBPA inh-1. Potency, µM (titrated, usually from 57.5 µM), for the others: top-dose activity change, negative = inhibition, actives largely listed as inhibitors;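 further: potency means the concentration at half of the fitted maximal effect; trophozoites exposed to compound for 48 h at 37 °C; nearly all actives have a fitted effect of over 70% in size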
Mammalian tox: qHTS Assay for Inhibitors of Fructose-1,6-bisphosphate Aldolase from Giardia Lamblia: Mammalian cellular toxicity; shares compounds with Giardia FBPA inh-1; mammalian cell viability counter-screen, qHTS; Potency, µM (doses to about 57.5 µM), for inactives: at the highest dose viability change, negative = toxicity, most hits filed as inhibitors; 1,500 tested, 4% active;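 further: Chinese hamster ovary cells used as mammalian cytotoxicity surrogate; viability measured as cellular ATP by luminescence; potency means the concentration at half of the fitted maximal effect; compound exposure lasted 48 h before reading; nearly all actives have a fitted effect of over 60% in size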
Giardia FBPA inh-2: qHTS Assay for Inhibitors of Fructose-1,6-bisphosphate Aldolase from Giardia Lamblia: Primary screen confirmation; purified Giardia aldolase enzyme activity, qHTS; 1,500 tested, 5% active; Potency, µM (series often up to 57.5 µM), for inactives: at the highest dose activity change, negative = inhibition, usual class: inhibitors; AID 2787, 2010; shares compounds with Giardia FBPA inh-1; further: potency means the concentration at half of the fitted maximal effect; nearly all actives have a fitted effect of over 45% in size
Rabbit aldolase: qHTS Assay for Inhibitors of Fructose-1,6-bisphosphate Aldolase from Giardia Lamblia: Rabbit FBPA Selectivity; shares compounds with Giardia FBPA inh-1; Rabbit muscle FBPA enzyme inhibition, selectivity counter-screen; Potency, µM (titrated, usually from 57.5 µM), for the others: at the highest dose activity, negative = inhibition, most hits filed as inhibitors; 1,500 tested, 4% active; further: potency means the concentration at half of the fitted maximal effect; nearly all actives have a fitted effect of over 60% in size
Target sequence (P00883 whole entry, looked up): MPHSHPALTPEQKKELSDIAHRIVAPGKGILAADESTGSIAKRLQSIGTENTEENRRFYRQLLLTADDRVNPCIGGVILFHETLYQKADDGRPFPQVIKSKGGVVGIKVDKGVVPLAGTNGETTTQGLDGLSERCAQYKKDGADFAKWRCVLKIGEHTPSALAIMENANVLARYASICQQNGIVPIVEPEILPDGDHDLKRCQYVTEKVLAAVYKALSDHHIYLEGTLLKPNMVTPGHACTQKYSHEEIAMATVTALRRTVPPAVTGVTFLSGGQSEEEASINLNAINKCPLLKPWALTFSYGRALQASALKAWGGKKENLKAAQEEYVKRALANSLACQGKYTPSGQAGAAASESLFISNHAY
GAPDH coupling: qHTS Assay for Inhibitors of Fructose-1,6-bisphosphate Aldolase from Giardia Lamblia: Coupling assay counterscreen confirmation; shares compounds with Giardia FBPA inh-1; GAPDH coupling enzyme counterscreen, biochemical, qHTS; Potency, µM (top dose mostly 57.5 µM), without a hit: at the highest dose activity change, negative = inhibition, most hits filed as inhibitors; 1,500 tested, 6% active; AID 2795, 2010; further: potency means the concentration at half of the fitted maximal effect; nearly all actives have a fitted effect of over 55% in size
* marks the source's active call; other numbers are inactive results; [ ] = dose if it differs, or a comment. Unless noted, the call rests on the fitted dose curve; in most records, active means well fitted curve in the direction sought with a large enough effect; inconclusive means small, poorly fitted or top-dose-only effect, or another doubt; inactive means no such curve, though single readings can be large; an effect the other way counts as inactive or inconclusive. On the % scale 0 is the no-effect control and ±100 the full control effect.

What do the screens show for `Cc1nnc(N/N=C/c2c(Cl)cccc2Cl)n1N`?
Marburg entry inh: inconclusive; Giardia FBPA inh-1: 22µM*; HCV inh: inconclusive; FMDV antiviral: -7%; HCMV antiviral: -17; LASV entry inh: 1%; Giardia growth: 13%; Mammalian tox: 8%; Giardia FBPA inh-2: -15%; Rabbit aldolase: -3%; GAPDH coupling: -1%

Results for Cc1[nH]c2ccccc2c1C(=O)c1c(N)[nH]c(C(=O)c2ccccc2)c1-c1ccc(Cl)cc1 ?
HCMV antiviral: 6

What do the screens show for `CCCc1c(-c2cccc(F)c2)ncn1Cc1ccccc1OC`?
FMDV antiviral: -1%; HCMV antiviral: -16

How did C=CCNC(=S)N1CCN(Cc2ccccc2)CC1 do in these assays?
Giardia FBPA inh-1: 18µM*; HCV inh: 14%; FMDV antiviral: 5%; HCMV antiviral: -15; Giardia growth: -12%[10.4 µM]; Mammalian tox: 11%; Giardia FBPA inh-2: 12%; Rabbit aldolase: 13%; GAPDH coupling: 7%

How did CC1CN(S(=O)(=O)c2ccc(C(=O)Nc3nc(-c4cc5ccccc5o4)cs3)cc2)CC(C)O1 (centres undefined) do in these assays?
Marburg entry inh: inconclusive; Giardia FBPA inh-1: 5%; HCV inh: inconclusive; FMDV antiviral: inconclusive; HCMV antiviral: -26; LASV entry inh: inconclusive

What do the screens show for `Cc1ccc(NC(=O)CN2C(=O)CC(c3ccco3)Sc3ccccc32)cc1Cl` (centres undefined)?
Marburg entry inh: -1%[46.1 µM]; FMDV antiviral: -8%; HCMV antiviral: -30

How did COc1ccc(COCC(O)CN2CCCC(C(F)(F)F)C2)cc1 (centres undefined) do in these assays?
Giardia FBPA inh-1: 11µM*; HCMV antiviral: -17; Giardia growth: -14%; Mammalian tox: 5%; Giardia FBPA inh-2: 1%; Rabbit aldolase: 4%; GAPDH coupling: 14%

How did CSS(=O)(=O)c1cccc2cccnc12 do in these assays?
Marburg entry inh: -23%[46.1 µM]; Giardia FBPA inh-1: 18µM*; HCV inh: -3%; FMDV antiviral: -28%; HCMV antiviral: -15; LASV entry inh: -20%[46.1 µM]; Giardia growth: 23%; Mammalian tox: 0%; Giardia FBPA inh-2: -15%; Rabbit aldolase: inconclusive; GAPDH coupling: inconclusive

What do the screens show for `CCOc1ccc(-c2nnc(SCC(=O)Nc3cccc(C#N)c3)o2)cc1`?
Marburg entry inh: 0%[46.1 µM]; FMDV antiviral: -6%; HCMV antiviral: 22; LASV entry inh: 27%[46.1 µM]

What do the screens show for `Cc1ccc(CN2CCN(C(=O)c3ccncc3)CC2)cc1`?
Giardia FBPA inh-1: 18µM*; HCV inh: 8%; FMDV antiviral: -7%; HCMV antiviral: -22; Giardia growth: 2%; Mammalian tox: 3%; Giardia FBPA inh-2: 6%; Rabbit aldolase: 7%; GAPDH coupling: 7%

Results for O=C(O)Cn1c2c(c3ccccc31)CSc1ccc(Cl)cc1-2 ?
Marburg entry inh: 6%[46.1 µM]; Giardia FBPA inh-1: 7.1µM*; HCV inh: -3%; FMDV antiviral: -8%; HCMV antiviral: 28; LASV entry inh: 18%; Giardia growth: 0%[10.4 µM]; Mammalian tox: 2%; Giardia FBPA inh-2: 17%; Rabbit aldolase: 13%; GAPDH coupling: 16%

What do the screens show for `Cc1ccc(Cc2nc(-c3ccccn3)no2)cc1`?
Marburg entry inh: -25%; Giardia FBPA inh-1: 4%; HCV inh: 1%; FMDV antiviral: 15%; HCMV antiviral: 38; LASV entry inh: inconclusive

Results for COc1cccc(NC2=C(C#N)C(=O)NC(c3cccc(OC)c3O)S2)c1 (centres undefined) ?
Giardia FBPA inh-1: 16µM*; HCV inh: 11%; FMDV antiviral: 15%; HCMV antiviral: 0; Giardia growth: inconclusive; Mammalian tox: 3%; Giardia FBPA inh-2: inconclusive; Rabbit aldolase: -2%; GAPDH coupling: -25%

What do the screens show for `CC(=O)OCOC(=O)CNc1ccccc1OCCOc1ccccc1NCC(=O)OCOC(C)=O`?
Giardia FBPA inh-1: -8%

How did Cc1nnc(N/N=C/c2ccc(-c3ccccc3F)o2)n1N do in these assays?
Marburg entry inh: inconclusive; Giardia FBPA inh-1: 16µM*; HCV inh: 4%; FMDV antiviral: 28%; HCMV antiviral: -9; LASV entry inh: inconclusive; Giardia growth: inconclusive; Mammalian tox: 0%; Giardia FBPA inh-2: 16µM*; Rabbit aldolase: inconclusive; GAPDH coupling: inconclusive

What do the screens show for `CC1(C)CCC(=NNC(N)=S)CC1`?
Marburg entry inh: inconclusive; HCV inh: 8%; FMDV antiviral: -5%; HCMV antiviral: 0; LASV entry inh: -2%

Results for COc1ccc(C2CC(c3ccc(F)cc3)=NN2c2ccccc2)cc1OC (centres undefined) ?
Marburg entry inh: 3%; Giardia FBPA inh-1: 3%; HCV inh: inconclusive; FMDV antiviral: 31%; HCMV antiviral: 77; LASV entry inh: inconclusive
